# Data published in PubChem BioAssay.
# Active and inactive are the calls of the source.
# Legend:
# [1] = tested on: Plasmodium falciparum Sir2 (PF13_0152, Sir2A); assay: pfSir2 binders on small-molecule microarrays, primary screen, biochemical, small-molecule microarray, 635 nm fluorescence (AID 1098); conditions: small-molecule microarray binding, fluorescence 635 nm; higher = more signal;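 note: score merges spot fluorescence intensity with its signal-to-noise ratio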
# [2] = small-molecule microarray binders of probe aDKK1, primary screen, biochemical, biotinylated probe, 635/667 nm fluorescence (AID 1099); conditions: higher = more signal;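 note: score merges 667nm spot fluorescence with signal to noise across triplicate slides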
# [3] = small-molecule microarray binders of probe aCHRDL2, primary screen, biochemical, biotinylated probe, 635/667 nm fluorescence (AID 1100); conditions: higher = more signal
# [4] = splicing luciferase reporter signal modulators, primary screen, spliceosome inhibition project, cell-based, HEK293, splice +/- reporter (AID 1101); conditions: luminescence, 24 h, higher = more signal, called active from +8 up or from −8 down;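 note: HEK293 cells carrying a splicing-competent luciferase reporter gene; test concentration not given here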
# [5] = target: Fibroblast growth factor 10 (Homo sapiens) (UniProt O15520); assay: FGF10 binders on small-molecule microarrays, primary screen, biochemical, small-molecule microarray, 635 nm fluorescence (AID 1102); conditions: FGF10 binding, fluorescence 635 nm, higher = more signal
# [6] = tested on: glycogen synthase kinase-3 (GSK3A per assay name; protocol says GSK3B); assay: GSK3 binders on small-molecule microarrays, primary screen, biochemical, small-molecule microarray, 635 nm fluorescence, GSK3A (AID 1103); conditions: small-molecule microarray binding, fluorescence 635 nm; higher = more signal; note: the record names both GSK3A and GSK3B
# [7] = target: Epidermal growth factor receptor (Homo sapiens) (UniProt P00533); assay: EGFR binders on small-molecule microarrays, primary screen, biochemical, small-molecule microarray, 635 nm fluorescence (AID 1104); conditions: EGFR binding, higher = more signal;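 note: score merges 667 nm emission intensity with spot signal to noise over triplicate slides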
# [8] = target: Follistatin-related protein 3 (Homo sapiens) (UniProt O95633); assay: FSTL3 binders on small-molecule microarrays, primary screen, biochemical, small-molecule microarray, 635 nm fluorescence (AID 1105); conditions: FSTL3 binding, higher = more signal;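 note: score merges emission near 667 nm and signal to noise per printed spot across three slides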
# [9] = target: Dickkopf-related protein 1 (Homo sapiens) (UniProt O94907); assay: DKK1 binders on small-molecule microarrays, primary screen, biochemical, small-molecule microarray, 635 nm fluorescence scan (AID 1106); conditions: DKK1 binding, higher = more signal;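 note: score merges emission near 667 nm with signal to noise over three replicate slides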
# [10] = tested on: Inhibin beta A chain (activin A); assay: INHBA (activin A) binders on microarrays, primary screen, biochemical, small-molecule microarray, 635 nm fluorescence scan (AID 1107); conditions: small-molecule microarray binding, higher = more signal;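 note: mouse activin A protein probed at 4.33 µg/mL on printed slides; score merges bound-protein fluorescence near 667 nm with spot signal-to-noise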
# [11] = tested on: Human papillomavirus type 1a protein E7 (residues 44-93); assay: HPV1a E7 fragment binders on microarrays, primary screen, biochemical, small-molecule microarray, residues 44-93, 635 nm fluorescence (AID 1108); conditions: small-molecule microarray binding, fluorescence 635 nm; higher = more signal;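 note: E7 fragment applied at 1 µg/mL in TBST for 1 h at 4 C; score combines spot fluorescence with its signal to noise ratio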
# [12] = modulators of HCV replicon luciferase signal, primary screen, HCV replication inhibitor project, Huh7 cells, luciferase reporter (AID 1109); conditions: 48 h, higher = more signal;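 note: huh7 hepatoma cells harbouring a luciferase neomycin HCV replicon reporter; luciferase luminescence as measure of HCV replicon replication; test concentration not given here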
# [13] = target: Left-right determination factor 2 (Homo sapiens) (UniProt O00292); assay: LEFTY2 binders on small-molecule microarrays, primary screen, biochemical, small-molecule microarray, 635 nm fluorescence scan (AID 1110); conditions: LEFTY2 binding, higher = more signal
# [14] = target: Calmodulin-1 (Homo sapiens) (UniProt P0DP23); assay: CALM1 binders on microarrays, EGTA buffer, profiling panel, biochemical, small-molecule microarray, Cy5-labelled CALM1 (AID 1111); conditions: Cy5-CALM1 binding fluorescence, higher = more signal;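 note: labelled calmodulin applied in Tris saline Tween buffer holding calcium plus EGTA and DTT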
# [15] = target: Calmodulin-1 (Homo sapiens) (UniProt P0DP23); assay: calcium-bound CALM1 binders on microarrays, profiling panel, artefact control for SMM control-protein annotation, biochemical, small-molecule microarray, Cy5-labelled CALM1, plus calcium (AID 1112); conditions: Cy5-CALM1 binding fluorescence, higher = more signal;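 note: score merges spot fluorescence with signal to noise from triplicate slides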
# [16] = small-molecule microarray binders of probe aWnt5a, primary screen, biochemical, biotinylated probe, 635/667 nm fluorescence (AID 1113); conditions: higher = more signal;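 note: score merges 667 nm fluorescence intensity with signal-to-noise per printed feature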
# [17] = small-molecule microarray binders of probe aShh, primary screen, biochemical, biotinylated probe, 635/667 nm fluorescence (AID 1114); conditions: higher = more signal;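 note: probe is biotin-labelled aShh protein from a stem cell growth factor screen; measures binding of labelled protein to compounds printed on the slide; score merges feature fluorescence at 667 nm with signal-to-noise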
# [18] = small-molecule microarray binders of probe aNog, primary screen, biochemical, biotinylated probe, 635/667 nm fluorescence (AID 1115); conditions: higher = more signal;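 note: probe is biotinylated aNog protein used at 0.15 µg/mL for 1 h at 4 C; z-score combines 667 nm fluorescence of each spot with its signal to noise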
# [19] = target: Torsin-1A-interacting protein 1 (Homo sapiens) (UniProt Q5JTV8); assay: LAP1 binders from COS7 cell lysate, primary screen, small-molecule microarray, 635/667 nm fluorescence (AID 1116); conditions: COS7-hLAP1 lysate binding, 635 nm fluorescence, higher = more signal
# [20] = target: Alpha-bungarotoxin (Bungarus multicinctus) (UniProt P60615); assay: alpha-bungarotoxin binders on microarray, profiling panel, artefact control for SMM control protein annotation, biochemical, small-molecule microarray, Alexa647 label, 635/667 nm fluorescence (AID 1117); conditions: alpha-BTX-A647 binding fluorescence, higher = more signal
# Chain of Alpha-bungarotoxin (Bungarus multicinctus) (P60615 whole entry, looked up): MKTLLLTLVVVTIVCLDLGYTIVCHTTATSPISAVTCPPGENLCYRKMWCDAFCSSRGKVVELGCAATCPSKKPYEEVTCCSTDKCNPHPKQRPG
# Chain of Torsin-1A-interacting protein 1 (Homo sapiens) (Q5JTV8 whole entry, looked up): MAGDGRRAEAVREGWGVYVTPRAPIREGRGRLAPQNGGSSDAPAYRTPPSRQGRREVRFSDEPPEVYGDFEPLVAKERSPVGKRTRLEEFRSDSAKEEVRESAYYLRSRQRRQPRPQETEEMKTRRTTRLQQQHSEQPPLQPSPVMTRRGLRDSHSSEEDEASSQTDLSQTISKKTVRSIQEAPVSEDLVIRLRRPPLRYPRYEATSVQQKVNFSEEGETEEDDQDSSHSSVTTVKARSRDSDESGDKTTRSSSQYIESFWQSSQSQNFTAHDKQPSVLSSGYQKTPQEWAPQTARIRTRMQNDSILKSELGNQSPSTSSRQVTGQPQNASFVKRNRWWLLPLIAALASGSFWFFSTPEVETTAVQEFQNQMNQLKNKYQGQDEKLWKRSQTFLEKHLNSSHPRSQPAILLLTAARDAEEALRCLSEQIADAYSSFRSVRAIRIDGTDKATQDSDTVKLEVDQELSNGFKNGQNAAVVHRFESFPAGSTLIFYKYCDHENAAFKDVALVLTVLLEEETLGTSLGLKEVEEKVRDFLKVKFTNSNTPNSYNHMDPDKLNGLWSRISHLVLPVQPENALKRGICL
# Chain of Epidermal growth factor receptor (Homo sapiens) (P00533 whole entry, looked up): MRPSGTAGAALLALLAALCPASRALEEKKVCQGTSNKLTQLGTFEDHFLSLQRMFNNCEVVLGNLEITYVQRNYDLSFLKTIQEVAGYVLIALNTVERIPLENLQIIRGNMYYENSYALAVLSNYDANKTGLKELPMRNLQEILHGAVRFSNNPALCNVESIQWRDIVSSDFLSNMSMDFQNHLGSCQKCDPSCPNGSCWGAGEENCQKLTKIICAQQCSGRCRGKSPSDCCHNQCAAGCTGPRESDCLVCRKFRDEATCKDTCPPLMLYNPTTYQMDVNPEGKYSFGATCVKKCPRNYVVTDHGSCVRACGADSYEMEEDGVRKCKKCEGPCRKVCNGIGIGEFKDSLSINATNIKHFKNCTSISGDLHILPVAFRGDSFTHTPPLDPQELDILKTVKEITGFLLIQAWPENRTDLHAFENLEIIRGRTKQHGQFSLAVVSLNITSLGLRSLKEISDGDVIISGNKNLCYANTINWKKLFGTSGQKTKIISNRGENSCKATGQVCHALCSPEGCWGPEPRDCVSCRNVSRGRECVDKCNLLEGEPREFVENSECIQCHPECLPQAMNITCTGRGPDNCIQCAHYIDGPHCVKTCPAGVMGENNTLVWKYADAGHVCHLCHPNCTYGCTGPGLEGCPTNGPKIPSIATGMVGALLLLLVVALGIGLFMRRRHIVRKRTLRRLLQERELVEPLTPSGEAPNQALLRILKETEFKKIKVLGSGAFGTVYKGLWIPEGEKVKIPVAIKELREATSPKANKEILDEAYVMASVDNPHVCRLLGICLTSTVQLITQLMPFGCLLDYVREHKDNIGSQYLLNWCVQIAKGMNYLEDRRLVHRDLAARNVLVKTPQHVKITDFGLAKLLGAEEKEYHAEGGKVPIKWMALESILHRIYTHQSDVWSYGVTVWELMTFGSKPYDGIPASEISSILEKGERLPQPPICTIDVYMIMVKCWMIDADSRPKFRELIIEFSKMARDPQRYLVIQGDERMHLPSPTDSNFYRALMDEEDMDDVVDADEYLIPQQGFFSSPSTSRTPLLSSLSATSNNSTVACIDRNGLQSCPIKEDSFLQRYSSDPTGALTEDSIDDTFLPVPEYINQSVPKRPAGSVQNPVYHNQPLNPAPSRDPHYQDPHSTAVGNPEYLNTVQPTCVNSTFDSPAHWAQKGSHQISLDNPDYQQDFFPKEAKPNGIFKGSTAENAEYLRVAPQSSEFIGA
# Chain of Left-right determination factor 2 (Homo sapiens) (O00292 whole entry, looked up): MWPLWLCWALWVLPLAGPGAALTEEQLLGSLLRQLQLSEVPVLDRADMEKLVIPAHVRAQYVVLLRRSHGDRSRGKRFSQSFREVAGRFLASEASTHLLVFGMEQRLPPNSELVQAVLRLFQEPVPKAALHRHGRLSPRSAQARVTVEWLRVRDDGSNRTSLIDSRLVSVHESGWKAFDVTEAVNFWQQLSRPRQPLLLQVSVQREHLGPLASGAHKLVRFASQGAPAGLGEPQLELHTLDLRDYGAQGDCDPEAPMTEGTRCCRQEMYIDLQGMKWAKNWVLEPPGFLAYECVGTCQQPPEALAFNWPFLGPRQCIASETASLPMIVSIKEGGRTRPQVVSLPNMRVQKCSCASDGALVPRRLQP
# Chain of Follistatin-related protein 3 (Homo sapiens) (O95633 whole entry, looked up): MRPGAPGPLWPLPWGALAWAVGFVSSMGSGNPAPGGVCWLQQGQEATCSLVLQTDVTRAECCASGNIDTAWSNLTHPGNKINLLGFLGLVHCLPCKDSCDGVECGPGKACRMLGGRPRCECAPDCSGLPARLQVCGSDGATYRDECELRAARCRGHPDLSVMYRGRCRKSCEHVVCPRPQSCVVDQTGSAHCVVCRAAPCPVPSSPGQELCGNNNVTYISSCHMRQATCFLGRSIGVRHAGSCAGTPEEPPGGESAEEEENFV
# Chain of Fibroblast growth factor 10 (Homo sapiens) (O15520 whole entry, looked up): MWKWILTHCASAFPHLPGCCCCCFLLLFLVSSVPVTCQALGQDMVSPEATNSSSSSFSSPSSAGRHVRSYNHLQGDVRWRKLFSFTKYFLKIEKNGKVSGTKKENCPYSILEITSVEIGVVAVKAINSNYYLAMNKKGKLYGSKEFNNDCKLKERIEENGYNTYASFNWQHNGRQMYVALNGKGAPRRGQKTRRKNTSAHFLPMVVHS
# Chain of Dickkopf-related protein 1 (Homo sapiens) (O94907 whole entry, looked up): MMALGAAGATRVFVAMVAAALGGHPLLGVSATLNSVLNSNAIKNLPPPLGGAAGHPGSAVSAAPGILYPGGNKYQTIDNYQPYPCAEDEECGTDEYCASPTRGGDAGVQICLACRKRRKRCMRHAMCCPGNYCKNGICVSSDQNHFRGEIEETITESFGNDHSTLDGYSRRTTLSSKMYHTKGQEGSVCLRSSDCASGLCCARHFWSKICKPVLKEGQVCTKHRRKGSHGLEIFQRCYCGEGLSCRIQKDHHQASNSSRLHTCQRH
SMILES,composite z-score [1],composite z-score [2],composite z-score [3],z-score [4],composite z-score [5],composite z-score [6],composite z-score [7],composite z-score [8],composite z-score [9],composite z-score [10],composite z-score [11],z-score [12],composite z-score [13],composite z-score [14],composite z-score [15],composite z-score [16],composite z-score [17],composite z-score [18],composite z-score [19],composite z-score [20]
COCCOC(=O)N1C(=O)[C@@]2(c3cc(C#CCNC(N)=O)ccc31)[C@H](C(=O)N1CCc3cc(OC)c(OC)cc3C1)[C@H]1C(=O)O[C@H](c3ccccc3)[C@H](c3ccccc3)N1[C@@H]2c1ccc(OCCO)cc1,1.06,-0.0141,-0.053,-0.0304 (inactive),1.28,-0.08,0.528,1.17,0.529,0.886,0.581,-0.45,0.556,0.432,-0.178,-0.0236,0.0637,-0.794,0.5,0.399
O=C(O)[C@@]1(Cc2ccccc2)N=C(c2ccc(OCCCO)cc2)O[C@H]1c1ccccc1,1.03,0.116,0.614,-0.674 (inactive),0.252,-0.11,-1.02,0.0206,-0.872,0.779,0.843,-0.0284,-1.13,0.102,1.07,-0.0179,0.216,0.966,-0.514,1.07
COCCOC(=O)N1C(=O)[C@@]2(c3cc(C#CCCO)ccc31)[C@H](c1ccc(O)cc1)N1[C@H](c3ccccc3)[C@H](c3ccccc3)OC(=O)[C@H]1[C@@H]2C(N)=O,1.33,0.407,0.654,-0.626 (inactive),0.173,0.169,-0.709,-0.0665,-0.282,0.907,-0.0809,-0.016,-0.597,-0.523,0.456,-0.0118,0.0611,0.0157,0.393,0.755
C=CC[C@]1(C(=O)N2CCOCC2)N=C(c2ccc(OCCCO)cc2)O[C@H]1c1ccccc1,1.44,0.573,1.01,-0.0214 (inactive),0.182,1.28,-0.201,-0.524,0.142,0.862,1.18,-0.716,-0.42,0.732,1.14,-0.0512,0.218,1.53,2.09,2.05
COc1ccc([Si](C)(C)[C@@H]2[C@@H](CCn3cc([C@H](O)c4ccccc4)nn3)O[C@]3(C(=O)N(Cc4cccc(N5CCOC5=O)c4)c4ccccc43)[C@H]2C)cc1,-1.35,-0.231,0.658,1.7 (inactive),-1.02,-1.01,-0.901,-0.995,-1.13,-0.495,-0.362,-2.64,-1.47,-0.13,0.78,-0.202,-0.117,-0.256,-0.0689,-0.85
C[C@]1(C(=O)NCc2ccccc2)c2ccccc2C(=O)N(Cc2ccc(OC(F)(F)F)cc2)[C@H]1c1ccc(CO)cc1,0.0162,-0.098,0.663,-0.557 (inactive),0.0259,0.0034,-0.535,0.115,-0.393,0.0615,1.39,0.0711,-0.579,-0.119,0.122,-0.0882,-0.304,-0.381,0.696,-0.141
COc1ccc(C#Cc2ccc3c(c2)[C@]2(C(=O)N3)[C@H](C(=O)NC[C@H](O)c3ccccc3)[C@H]3C(=O)O[C@H](c4ccccc4)[C@H](c4ccccc4)N3[C@@H]2c2ccccc2OCCO)cc1,1.74,0.408,0.334,-0.955 (inactive),0.877,1.19,0.186,1.16,0.169,-0.0953,0.272,-2.86,0.5,1.08,0.243,0.0229,0.232,0.325,0.967,1.22
O=C1C2C=CC(C(O)c3ccc(F)cc3)N(Nc3ccccc3)C2C(=O)N1c1ccccc1 (stereo not given),1.44,1.05,0.794,0.444 (inactive),-0.0653,-0.0052,-0.296,-0.216,-0.954,1.46,1.42,-0.379,-0.238,0.691,0.619,0.0597,-0.289,0.195,0.691,1.97
COC(=O)[C@@]1(Cc2ccccc2)[C@H]2c3cc(C(=O)N(C)C)n(Cc4cc(C)n(C)n4)c3C[C@H]2CN1C(=O)c1ccccc1,1.32,0.866,0.947,-1.26 (inactive),0.0408,0.764,0.3,0.642,-0.72,1.11,1.02,-0.995,-0.279,1.8,0.908,-0.319,-0.465,-0.199,3.2,0.285
C=CC[C@@]1(C(=O)NCC(O)CO)N=C(c2ccc(OCCCO)cc2)O[C@@H]1c1ccccc1N=[N+]=[N-] (stereo not given in full),0.663,0.854,1.12,-1.25 (inactive),0.618,-0.669,-0.656,0.326,-0.612,1.02,1.49,-0.747,-0.709,1.61,0.643,-0.0846,0.0062,1.39,2.06,1.12
C=CCC(OC(C)=O)[C@@H]1[C@@H](N(Cc2cc3ccccc3o2)C(=O)c2ccc(C)cc2)c2cc(OCCCO)ccc2N1C(=O)c1ccc2ccccc2c1 (stereo not given in full),-0.119,-0.0022,0.263,-0.422 (inactive),0.299,-0.274,0.105,0.194,0.0379,1.46,0.0468,-0.274,0.161,-0.0375,0.37,-0.0644,0.313,-0.314,0.189,-0.298
